MazF activator: MazEF (E. coli) toxin RNase activation | P0AE70 | FAM/BHQ RNA-DNA oligo cleavage fluorescence, 5 h | activation, % at 20 µM | hit rate 0.32% among 350,000 | AID 504720; in the data active = activation above about 50%
BoNT A protease: BoNT A light chain protease inhibition | inhibition, % at 10 µM | multiplex microsphere protease substrate cleavage, flow cytometry | hit rate 0.17% among 360,000 | AID 588499; also: plate controls were buffer without enzyme for full effect and enzyme alone for no effect
Autofluor counter: counter-screen for toxin protease inhibitors: compound fluorescence | fluorescence intensity (concentration not given with the values) | hit rate 3.1% among 360,000 | compound autofluorescence counterscreen, microsphere flow cytometry; stronger effect = higher value; in the data active = fluorescence intensity above about 16000; inconclusive = no clear call, values can overlap the other calls
BoNT F protease: BoNT F light chain protease inhibition; inhibition, % at 10 µM; AID 588497; Multiplex microsphere protease cleavage assay, flow cytometry; hit rate 0.22% among 360,000; in the data active = inhibition above about 35%, passing the limit was not always enough; inconclusive = no clear call, values can overlap the other calls; also: plate controls were buffer without enzyme for full effect and enzyme alone for no effect
Anthrax LF prot: anthrax lethal factor protease inhibition; hit rate 0.12% among 360,000; inhibition, % at 10 µM; multiplex microsphere protease cleavage assay, LF; AID 588501; P15917; also: plate controls were buffer without enzyme for full effect and enzyme alone for no effect
Target sequence (P15917 whole entry, looked up): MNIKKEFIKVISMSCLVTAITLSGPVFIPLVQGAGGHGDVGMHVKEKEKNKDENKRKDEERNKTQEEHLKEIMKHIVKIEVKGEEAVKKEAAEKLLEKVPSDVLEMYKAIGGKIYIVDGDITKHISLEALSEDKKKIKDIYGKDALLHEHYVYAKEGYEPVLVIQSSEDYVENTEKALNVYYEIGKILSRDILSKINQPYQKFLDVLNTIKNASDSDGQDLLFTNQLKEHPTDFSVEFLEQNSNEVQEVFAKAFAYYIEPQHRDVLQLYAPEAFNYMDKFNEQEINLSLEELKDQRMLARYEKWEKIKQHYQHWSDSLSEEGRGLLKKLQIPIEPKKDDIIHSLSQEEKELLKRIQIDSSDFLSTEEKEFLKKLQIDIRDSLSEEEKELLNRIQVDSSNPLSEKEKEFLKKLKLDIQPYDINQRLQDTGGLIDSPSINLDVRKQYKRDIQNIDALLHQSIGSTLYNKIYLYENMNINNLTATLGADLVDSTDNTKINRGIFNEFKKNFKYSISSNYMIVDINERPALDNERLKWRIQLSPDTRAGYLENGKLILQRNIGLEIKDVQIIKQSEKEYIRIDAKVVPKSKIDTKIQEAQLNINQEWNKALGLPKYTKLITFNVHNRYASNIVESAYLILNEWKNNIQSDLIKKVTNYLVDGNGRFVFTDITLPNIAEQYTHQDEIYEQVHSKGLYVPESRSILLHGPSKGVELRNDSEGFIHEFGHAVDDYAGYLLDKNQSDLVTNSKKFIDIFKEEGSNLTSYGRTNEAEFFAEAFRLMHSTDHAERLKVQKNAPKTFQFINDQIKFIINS
Active calls of the source: *; ? = inconclusive; . = no result given. Most compounds without a hit are left out; they make up all but 3.7% or so of the library. Rule as the data show it, unless noted: active = inhibition above about 30%; inconclusive = no clear call, values can overlap the other calls; inactive = below that.

SMILES | MazF activator | BoNT A protease | Autofluor counter | BoNT F protease | Anthrax LF prot
C/C(=N\OC(=O)c1ccc(F)cc1)c1nccs1 | 7.9 | 0.2 | 23617* | -1.6 | -3.9
O=C1c2ccccc2C(=O)N1CCc1nc(-c2ccc(Cl)cc2)no1 | 0.6 | 2.1 | 21023* | 1.5 | -34.8
NC(=S)c1csc(CCNC(=O)c2ccccc2)n1 | 1.9 | 0.0 | 2971 | -7.7 | -5.6
NC(=O)c1c(NC(=O)CCCC(=O)O)sc2c1CCCCCC2 | -2.3 | -0.3 | 2094 | 1.5 | -1.7
O=C(Nc1ccc2c(c1)OCCO2)c1cc2sccc2n1Cc1ccccc1 | -8.2 | 0.9 | 3781 | 13.5 | 1.4
CCn1c(Cc2ccccc2)nnc1SCC(=O)Nc1nc(C)cs1 | 7.3 | -0.2 | 4448 | 5.3 | 0.0
CC(C)Cn1c(CN2CCN(C(=O)c3ccco3)CC2)nc2c1c(=O)n(C)c(=O)n2C | -5.8 | 0.2 | 3835 | -0.2 | -3.9
COc1cccc(C(=O)Cn2c(N3CCOCC3)nc3c2c(=O)n(C)c(=O)n3C)c1 | 5.1 | -0.5 | 16198* | -0.6 | -2.9
CC(=O)Nc1ccc(-c2ccnc3c2CC(C)(C(=O)Nc2cccc(C(C)=O)c2)O3)cc1 (stereo not drawn) | . | -0.1 | 3587 | -7.0 | -4.6
O=C1N(Cc2ccccc2F)c2ccccc2C12OCCCO2 | -0.5 | -0.1 | 20831* | -2.8 | -0.9
C=CCNC(=O)c1oc2ccc(S(=O)(=O)N(CC)CC)cc2c1C | -3.5 | -4.0 | 24786* | -5.1 | -2.1
S=c1[nH]nc(Cc2ccccc2)n1-c1ccc(Cl)cc1 | -0.1 | -2.3 | 2376 | -12.0 | -1.4
CC(NC(=O)c1ccco1)c1cccc2ccccc12 (stereo not drawn) | 8.1 | 1.1 | 22307* | 1.8 | -0.5
Cc1noc(C)c1CSc1nc2ccccc2c(=O)n1-c1ccc(Cl)cc1 | -9.3 | ? | 22121* | 4.4 | -0.1
COC(=O)C/C=C/N(Cc1ccccc1OC)S(=O)(=O)CCl | 5.0 | -0.1 | 3928 | -6.7 | -5.7
CCc1nc2c(OCC(=O)c3ccc(Cl)cc3Cl)cccn2c1N(C)C(=O)COc1ccccc1 | . | 0.1 | 4051 | -4.1 | -9.2
CC(C)(C)C(=O)N(CCN(C(=O)C(C)(C)C)c1ccccc1)c1ccccc1 | -5.8 | 0.7 | 23201* | -0.9 | -0.5
O=C1C(=C2CCCCC2)SC(=S)N1Cc1ccco1 | -17.4 | ? | 23926* | -2.3 | -4.5
C/C=C(\C)C(=O)O[C@@H]([C@H](O)c1cc2ccc(=O)oc2cc1OC)C(C)(C)O | -0.6 | -0.8 | 3864 | -8.2 | -2.5
COc1ccc(CCNC(=O)c2nnc(Cc3c(F)cccc3Cl)o2)cc1OC | -11.4 | 0.2 | 3713 | 5.5 | 1.1
Fc1ccc(C(c2nnnn2C2CCCC2)N2CCc3ccccc32)cc1 (stereo not drawn) | 4.8 | -2.7 | 17043* | -5.2 | -3.3
O=C(c1ccccc1F)N1CCN(C(=O)C(c2ccccc2)c2ccccc2)CC1 | 6.5 | 0.3 | 5855 | 0.8 | -1.6
CCOc1ccc(C(c2c(O)nc(SC)n(C)c2=O)c2c(O)nc(SC)n(C)c2=O)cc1 | -6.8 | 0.9 | 22263* | 3.9 | 0.2
COc1ccccc1-c1ccc2c(c1)O[C@@H](CN(C)C(=O)c1ccncc1)[C@H](C)CN([C@@H](C)CO)S2(=O)=O | 6.7 | -0.2 | 2821 | -2.2 | -2.7
CCN(CC)C(=O)C1CCCN(Cc2ccc(OC)c(C)c2C)C1 (stereo not drawn) | -3.4 | ? | 21287* | 1.9 | -1.0
SMILES | MazF activator | BoNT A protease | Autofluor counter | BoNT F protease | Anthrax LF prot
Cc1ccc(NC(=O)N2CCC(C(=O)NCCC3=CCCCC3)CC2)cc1 | 4.2 | -0.4 | 16684* | -3.2 | -3.4
Cc1ccc(COc2ccsc2-c2n[nH]c(=S)n2C)cc1 | 6.2 | 2.0 | 22046* | 2.9 | -2.3
CC1=C(C(=O)N(C(C)C)C(C)C)CC(CC(=O)NC(c2ccccc2)c2ccccc2)C(=O)N1Cc1ccc(C(C)(C)C)cc1 (stereo not drawn) | . | 0.2 | 6012 | -3.5 | -8.2
O=C(NCCc1c[nH]c2ccccc12)c1[nH]c(C(F)(F)F)nc1-c1ccccc1 | . | -0.7 | 5895 | -8.1 | 0.2
Cc1cccc(N2C(=O)NC(=O)/C(=C/c3cc4c(cc3[N+](=O)[O-])OCO4)C2=O)c1 | 536.7* | -0.1 | 3135 | -4.5 | -8.0
COC(=O)C1C(=O)/C(=C(/C)N2CCCC2)C(=O)CC1(C)C (stereo not drawn) | 6.0 | ? | 23073* | -1.3 | -0.1
CCOC(=O)c1c(C)oc2c1c(C(c1ccccc1)N1CCOCC1)c(O)c1ccccc12 (stereo not drawn) | -9.4 | ? | 19404* | 6.0 | -4.8
Cc1ccc(S(=O)(=O)c2cc3c(=O)n4cccc(C)c4nc3n(C3CCCCC3)c2=N)cc1 | 52.5* | -1.3 | 3949 | -18.9 | -6.7
CCOC(=O)C1=C(c2ccccc2)N=c2s/c(=C\c3ccc(O)cc3)c(=O)n2C1c1cccs1 (stereo not drawn) | -25.8 | 15.2 | 10458 | 5.1 | 21.0
COC(F)(C(=O)Nc1ccc2c(c1)C(=O)NC2=O)C(F)(F)F (stereo not drawn) | 2.3 | 1.2 | 22859* | 1.9 | 2.6
Cc1ccc(Cc2nnc3n(-c4ccccc4)nc(C(=O)c4ccccc4)n3c2=O)cc1 | -3.2 | -2.7 | 21560* | -5.4 | -1.2
Cc1ccc(C(C)NC(=O)c2c(C)noc2C)cc1C (stereo not drawn) | 6.4 | -4.0 | 24941* | -1.9 | -2.0
O=[N+]([O-])c1ccccc1N(S(=O)(=O)c1ccccc1)S(=O)(=O)c1ccccc1 | 17.1 | -0.1 | 3854 | -1.9 | -5.5
FC(F)(F)c1cnc(Sc2nnc(-c3cccs3)n2CC2CCCO2)c(Cl)c1 (stereo not drawn) | 1.4 | 1.4 | 20185* | 0.8 | -0.5
CCCNC(=O)COC(=O)c1ccc(OCC(=O)Nc2ccccc2OC)c(OC)c1 | -31.9 | 0.6 | 4248 | 10.5 | 0.5
O=C(c1cc(-c2ccc(F)cc2)nc2ccccc12)N1CCN(C2CCS(=O)(=O)C2)CC1 (stereo not drawn) | -3.6 | 0.4 | 3506 | -0.7 | -2.3
O=C(O)C1C(c2ccccc2)C(C(=O)N2CCOCC2)C1c1ccccc1 (stereo not drawn) | 5.0 | 0.5 | 9507 | 2.7 | -5.0
CCOC(=O)C(=CNc1cc(C)ccc1[N+](=O)[O-])C(=O)OCC | -0.7 | 0.1 | 3758 | ? | -3.7
COc1ccccc1-c1c(C)oc2c(CN3CCN(CCO)CC3)c(O)ccc2c1=O | -14.2 | -0.2 | 3251 | -8.9 | -11.0
CCOC(=O)c1cc(NC(=O)C2CCCO2)cc(C(=O)OCC)c1 (stereo not drawn) | -3.5 | 8.0 | 16398* | 8.3 | -7.5
CCCCNC(=S)NNC(=O)c1ccco1 | 3.1 | 0.2 | 16637* | -0.5 | -1.8
CN(C)/N=C/c1c(O)ccc2ccccc12 | 5.8 | 0.4 | 2910 | -5.3 | -2.7
COc1ccc(/C=C2\C(=O)NCC(=O)N2C)cc1 | -21.2 | 4.6 | 6212 | 87.7* | 34.2*
CCc1ccc(OCC(=O)Nc2cc(S(=O)(=O)CC)ccc2O)cc1 | 9.4 | 4.2 | 17897* | 3.8 | -0.3
Cc1ccc(-c2nnc3c4ccccc4c(C)nn23)cc1S(=O)(=O)N1CCN(CCO)CC1 | 10.7 | -0.5 | 3215 | -9.4 | -2.9
Cc1cccc(C)c1N1C(=O)C2ON(c3ccccc3)C(c3ccncc3)C2C1=O (stereo not drawn) | -4.1 | ? | 22531* | -4.0 | 0.4
Cc1ccc[n+](-c2nc([O-])sc2C=O)c1 | 69.0* | -1.6 | 4884 | -2.4 | -7.8
Cc1cc(C)c(C)c(S(=O)(=O)N2CCN(Cc3nc4ccccc4[nH]3)CC2)c1C | 3.1 | ? | 22533* | 1.7 | -0.6

Screening data from PubChem.
